SMILES strings stand for the structures.

This assay concerns Vero E6 infected with SARS-CoV-2. The assay is described as follows: morphology score (similarity to uninfected cells); higher = more like uninfected cells. The conditions noted are these: 24 h.
The compound `COc1cc([C@@H]2c3cc4c(cc3[C@@H](O[C@@H]3O[C@@H]5CO[C@@H](C)O[C@H]5[C@H](O)[C@H]3O)[C@H]3COC(=O)[C@H]23)OCO4)cc(OC)c1O` [etoposide] (10 µM) registered a morphology score of -0.114. In the case of `Cc1cccc(/C=N/Nc2cc(N3CCOCC3)nc(OCCc3ccccn3)n2)c1` (10 µM), the morphology score is -0.334.

`CC1(C)Cc2c(-c3ccccc3)c(-c3ccc(Cl)cc3)c(CC(=O)O)n2C1` [licofelone] (10 µM): the morphology score was 0.31. `NCC(=O)N[C@@H](CCC(N)=O)C(=O)O` (10 µM): the morphology score came out at 0.0903. The figure for `CCN1CCCC1=O` [1-ethyl-2-pyrrolidone] (10 µM) is 0.128; for `Cc1noc(C)c1-c1cc(O)cc([C@@H](O)c2ccccc2)c1` (10 µM) it is 0.154; for `O=c1cc[nH]c(=O)[nH]1` [uracil] (10 µM) it is -0.002.

In turn, `Cn1ncnc1[C@H]1c2n[nH]c(=O)c3cc(F)cc(c23)N[C@@H]1c1ccc(F)cc1` [talazoparib] (0.833333 µM) came in with a morphology score of -0.223. The figure for `C[C@]12CC[C@@H]3c4ccc(O)cc4CC[C@H]3[C@@H]1CC[C@@H]2OC(=O)CCC1CCCC1` [estradiol-cypionate] (10 µM) is -0.002; for `O=C(O)CCNC(=O)c1ccccc1` [betamipron] (10 µM) it is 0.00831. As for `NC(=O)C(c1ccccc1)(c1ccccc1)[C@@H]1CCN(CCc2ccc3c(c2)CCO3)C1` [darifenacin] (10 µM), the morphology score was -0.025.

For `CC1Oc2cc(cnc2N)-c2c(nn(C)c2C#N)CN(C)C(=O)c2ccc(F)cc21` (stereo not drawn) (10 µM), the morphology score was found to be 0.32. With `COc1ccccc1N1CCN(CCCCN2C(=O)c3ccccc3C2=O)CC1` (10 µM), the morphology score was determined as 0.185. Take `COc1cc2c(cc1OC)CN(C(=O)[C@@H](NCc1ccncc1)C(C)(C)C)CC2` (10 µM): the morphology score was -0.115. Regarding `CCC(=O)[C@@]1(C)[C@H](C)C[C@H]2[C@@H]3CCC4=CC(=O)C=C[C@]4(C)[C@H]3[C@@H](O)C[C@@]21C` [rimexolone] (10 µM), the morphology score stood at 0.134. The figure for `COC(=O)[C@H](NC(=O)c1cc(-c2ccccc2)nc2ccccc12)c1ccccc1` (10 µM) is 0.0787. The compound `COc1ccc(C(=O)CC2(O)C(=O)Nc3c(Cl)ccc(Cl)c32)cc1` (stereo not drawn) (0.833333 µM) had a morphology score of 0.00554. On to `CC[C@@H](c1ccc(F)c(F)c1)n1c(C(=O)OC)c(-c2ccno2)[nH]c1=S` (10 µM), for which the morphology score is -0.0397. `Cc1onc(O)c1C[C@@H](N)C(=O)O` (racemic) (10 µM): the morphology score was determined as 0.0374. The figure for `COc1cc(-c2cc(-c3cccc(O)c3)cnc2N)cc(OC)c1OC` (10 µM) is 0.51. Regarding `CC(=O)N1CC[N+](C)(C)CC1` [4-acetyl-1,1-dimethylpiperazinium] (10 µM), the morphology score came out at 0.103. Take `CCN1CCN(C(=O)Cc2ccc(Nc3ncc(F)c(Nc4ccc(C(=O)Nc5ccccc5Cl)cc4)n3)cc2)CC1` [aurora-a-inhibitor-i] (10 µM): the morphology score was -0.072.

Compound `OC1(c2ccc(Cl)c(C(F)(F)F)c2)CCN(CCCC(c2ccc(F)cc2)c2ccc(F)cc2)CC1` [penfluridol] (0.833333 µM) returned a morphology score of 0.173. For `O=C(Nc1ccccc1C(=O)NC1CCCCNC1=O)c1cc2ccccc2s1` (stereo not drawn) (10 µM), the morphology score worked out at 0.0242. As for `COC(=O)C1=CCCN(C)C1` [arecoline] (10 µM), the morphology score was determined as 0.184.

As for `NC12CC3CC(CC(C3)C1)C2` [amantadine] (10 µM), the morphology score is -0.265. `COc1cc(C[C@H]2c3cc(OC)c(OC)cc3CCN2C)c(Oc2cc3c(cc2OC)-c2c(OC)c(OC)cc4c2[C@H](C3)N(C)CC4)cc1OC` [thaliblastine] (10 µM) came in with a morphology score of 0.443. The figure for `Fc1ccc2nc(CCC#Cc3ccccn3)cn2c1` [dipraglurant] (10 µM) is 0.0385.
